These results are taken from PubChem BioAssay (NCI).

About 83,000 compounds went through this panel and 20% of them were active in at least one assay; those are over-represented in the sample as a whole.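 Step 1: grow cells in 96-well plates. Step 2: add test compound at a single concentration. Step 3: incubate 48 h. Step 4: record percent growth.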 The source made the active and inactive calls. Rule for the calls: active = growth percent below 10; inactive = the rest.

Common to all, as to experiment: NCI-60 one-dose screen, 48 h (100 = growth as untreated, 0 = no growth, -100 = all killed)
Assay [1] concerns NCI-H23 lung. The settings on record: 10 µM.
Assay [2] has as its system NCI-H226 lung. The following applies: 10 µM.
The subject of assay [3] is NCI-H322M lung. The settings on record: 10 µM.
The test system of assay [4] is NCI-H460 lung. The following applies: 10 µM.
The test system of assay [5] is HOP-92 NSCLC. The following applies: 10 µM.
Assay [6] relates to NCI-H522 lung. The following applies: 10 µM unless noted.
In assay [7] the test system is A549/ATCC NSCLC. The following applies: 10 µM.
In assay [8] the test system is 786-0 renal. The following applies: 10 µM.
Assay [9] relates to COLO 205 colon. The settings on record: 10 µM.
Assay [10] relates to DU-145 prostate. The following applies: 10 µM unless noted.
Assay [11] deals with K-562 leukemia. The following applies: 10 µM.
Assay [12] has as its system MALME-3M melanoma. The settings on record: 10 µM.
The subject of assay [13] is MDA-MB-231 breast. The settings on record: 10 µM.
Assay [14] relates to RXF 393 renal. The settings on record: 10 µM unless noted.
The subject of assay [15] is SF-268 CNS. The following applies: 10 µM.
For assay [16], the system named is SF-295 CNS. The following applies: 10 µM.
Assay [17] has as its system SF-539 CNS. The following applies: 10 µM.
The test system of assay [18] is UACC-257 melanoma. The following applies: 10 µM.
Assay [19] deals with M14 melanoma. The settings on record: 10 µM.
In assay [20] the test system is HOP-62 NSCLC. The settings on record: 10 µM.

On to `COC(=O)C1C(O)C(C)C(O)C(C)C=C(C)C2=C3C(=C(C)C(=O)c4c(O)c(c(C)c(OC(C)=O)c43)NC(=O)C(C)=C/C=C\C(C)C(O)C(C)C1O)OCO2` (configuration not stated), for which the growth is 107% (inactive) in [1]; 104% (inactive) in [2]; 140% (inactive) in assay [3]; 114% (inactive) in [4]; -5.62% (active) in [5]; 75.3% (inactive) in [6]. For the same compound, the growth in assay [7] is 112% (inactive); in assay [8], 101% (inactive); in assay [9] it was 125% (inactive); in assay [10], 115% (inactive); in assay [11], 127% (inactive); in assay [12], 126% (inactive). Moreover, the growth in [13] was 105% (inactive); in [14], 125% (inactive); in [15], 112% (inactive); in [16] it was 108% (inactive); in [17] it was 110% (inactive); in assay [18], 118% (inactive). Besides, the growth in assay [19] was 108% (inactive).
For the compound `CC[N+](CC)=c1ccc2nc3c(cc(N)c4ccccc43)oc-2c1`, the growth is -48% (active) in assay [2]; -46.5% (active) in assay [3]; -69% (active) in [20]; -57.4% (active) in assay [4]; -60.3% (active) in assay [5]; -48.4% (active) in [6]. For the same compound, the growth is -19.4% (active) in assay [7]; -79% (active) in assay [8]; -44.4% (active) in assay [9]; -60% (active) in [10]; 1.13% (active) in [11]; -60.9% (active) in assay [12]. In addition, the growth in assay [13] was -71.5% (active); in assay [14], -23.7% (active); in assay [15] it was -54% (active); in assay [16] it was -83% (active); in assay [17], -79.7% (active); in assay [18], -70.2% (active).
Regarding `CC(=O)Nc1cc(C)ccc1C`, the growth in assay [2] was 98.7% (inactive); in [3], 96% (inactive); in assay [20] it was 107% (inactive); in assay [4], 106% (inactive); in assay [5], 106% (inactive); in assay [6], 96.1% (inactive). Further, the growth is 100% (inactive) in assay [7]; 106% (inactive) in [8]; 102% (inactive) in assay [9]; 112% (inactive) in [10]; 102% (inactive) in assay [11]; 92.9% (inactive) in assay [12]. The growth in assay [13] was 112% (inactive); in assay [14] it was 105% (inactive); in assay [15], 101% (inactive); in assay [16], 101% (inactive); in assay [17] it was 96.8% (inactive); in [18] it was 101% (inactive).
Take `CCN(CC)c1ccc(NC(C(=O)c2ccccc2)c2ccccc2)cc1` (configuration not stated): the growth in assay [1] is 44.4% (inactive); in assay [2] it was 60.1% (inactive); in assay [3], 82.9% (inactive); in [20] it was 123% (inactive); in assay [4], 80.4% (inactive); in assay [5], 73.7% (inactive). Besides, the growth is 21.8% (inactive) in assay [6]; 92.5% (inactive) in [7]; -57.1% (active) in assay [8]; 20.5% (inactive) in [9]; 24.4% (inactive) in assay [10]; 10.4% (inactive) in [11]. The growth is 28.7% (inactive) in [12]; -34.1% (active) in assay [13]; 4.61% (active) in assay [14]; -22.8% (active) in [15]; 61.2% (inactive) in assay [16]; -50.1% (active) in assay [17]. In assay [18], the growth is 68.3% (inactive).
Take `NC(=O)SCC(=O)NNc1ccccc1`: the growth in assay [1] is 112% (inactive); in assay [2], 93.1% (inactive); in [3] it was 94.8% (inactive); in assay [20] it was 93.8% (inactive); in assay [4], 98.8% (inactive); in [5] it was 92.2% (inactive). In addition, the growth in assay [6] was 85.2% (inactive); in assay [7], 85.3% (inactive); in assay [8] it was 108% (inactive); in assay [9] it was 100% (inactive); in [10], 99.6% (inactive); in assay [11], 101% (inactive). Besides, the growth in assay [13] is 89.2% (inactive); in [14], 112% (inactive); in [15], 92.8% (inactive); in [16], 94.6% (inactive); in assay [17], 103% (inactive); in assay [18], 91.6% (inactive).
As for `O=C1C=C(O)c2ccccc2C1=O.[Ag]`, the growth in assay [1] is 91.8% (inactive); in [3], 99% (inactive); in assay [20], 98.3% (inactive); in assay [4], 94.7% (inactive); in assay [6], -34.4% (active); in [8], 104% (inactive). For the same compound, the growth in assay [9] is 78.8% (inactive); in [10] it was 121% (inactive); in [11] it was 83.5% (inactive); in [12], 85.3% (inactive); in [13] it was 89.2% (inactive); in assay [15], 113% (inactive). In addition, the growth in assay [16] is 97% (inactive); in assay [17], 114% (inactive); in [18], 76.2% (inactive).
On to `OCC(O)C(O)C(O)C(/C=N/Nc1ccccc1)=N/Nc1ccccc1` (configuration not stated), for which the growth in assay [1] was 93.1% (inactive); in assay [2], 91.4% (inactive); in [3] it was 68.9% (inactive); in assay [20] it was 70.2% (inactive); in assay [4] it was 89.9% (inactive); in assay [5] it was 75.1% (inactive). Besides, the growth is 55.5% (inactive) in [6]; 87.3% (inactive) in assay [7]; 107% (inactive) in assay [8]; 96.5% (inactive) in [9]; 89.1% (inactive) in assay [10]; 67.1% (inactive) in [11]. Further, the growth in assay [12] is 101% (inactive); in assay [13] it was 79.7% (inactive); in assay [14] it was 86.7% (inactive); in [15], 75.5% (inactive); in assay [16], 83.6% (inactive); in assay [17] it was 91.3% (inactive). Also, the growth in assay [18] was 104% (inactive); in assay [19] it was 87.5% (inactive).
